Activity calls are given as the source filed them.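 The calls were made as follows: active = cell survival after UV exposure 2 SD above solvent-only control wells at 10 µM, confirmed on one or two repeats; inactive = the rest.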
Experiment: protection of CHO cells from pyrene-fatty acid UV killing, primary screen, phospholipid biosynthesis inhibitor project, ZR-82 cells, Analyticon library, screen 2 (AID 1347383);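 also: survival reflects blocked phospholipid synthesis cutting uptake of the phototoxic fatty acid; compound and fatty acid exposure 3 h then viability read next day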
Details: ZR-82 CHO cells, CellTiter Blue, at 10 µM, peroxisome-deficient CHO-K1 variant, with DGAT-1, DGAT-2 and ACAT inhibitors
In the case of `CCC(C)(O)C(O)C(=O)OCC1CC[N+]2([O-])CCCC12` (centres undefined), the outcome is reported as “inactive”. In the case of `COc1ccc(CCc2cc(OC)cc(=O)o2)cc1`, the outcome is reported as “inactive”. For `CC(=O)OC/C(=C/C(=O)O)CC[C@@H]1C(C=O)=CC[C@@H]2C(C)(C)CCC[C@@]12C`, the outcome was “inactive”. With `C=CC(C)(C)c1c(OC)oc2cccc(C)c2c1=O` the outcome was “inactive”. For `COc1c(O)cc2c3c1COc1cc(O)cc(c1-3)CC2`, the outcome was “inactive”. In the case of `CCC(C)C(=O)O[C@H]1CCC=C2C=C[C@H](C)[C@H](CC[C@@H](O)C[C@@H](O)CC(=O)O)[C@H]21` (some centres undefined), the outcome is reported as “inactive”. For `CC1NC(=O)c2ccccc2NC1=O` (centres undefined), the outcome was “inactive”. For `O=C(O)C(O)Cc1c[nH]c2ccccc12` (centres undefined), the outcome was “inactive”. For `CC(C)=CCCC(C)(O)C1CC[C@]2(C)C1CC[C@@H]1[C@@]3(C)CCC(=O)C(C)(C)[C@@H]3CC[C@]12C` (some centres undefined), the outcome was “inactive”. For `Nc1ccccc1CCCCCCCCC(=O)O`, the outcome was “inactive”. For `COc1cc(/C=C/c2ccc(O)cc2)cc(OC)c1`, the outcome was “inactive”. For `CC(=O)Nc1ccccc1C(=O)O`, the outcome was “inactive”. With `CC1=CC(=O)CC(C)(C)[C@@]1(O)/C=C/C(C)=C/C(=O)O` the outcome was “inactive”. In the case of `O=C(O)/C=C/c1ccccc1O`, the outcome is reported as “inactive”. With `CC1OC(n2cnc3c(N)ncnc32)C(O)C1O` (centres undefined) the outcome was “inactive”. In the case of `COC12CC3C(C(C)C1=CC(=O)O2)C(O)C(OC(=O)/C=C/c1ccccc1)C1(O)C(C)(C)CCCC31C` (centres undefined), the outcome is reported as “inactive”. For `CC(C(=O)CCCCC(O)C(C)O)C(=O)N1C=CCC1` (centres undefined), the outcome was “inactive”. With `O=C1c2ccccc2C(=O)c2c(O)ccc(O)c21` the outcome was “inactive”. With `C/C=C/C=C/C(CC(=O)O)Nc1ccc(C=O)cc1` (centres undefined) the outcome was “inactive”. With `COc1ccc(C(O)C(C)OC2OC(CO)C(O)C(O)C2O)cc1` (centres undefined) the outcome was “inactive”. In the case of `C=CCc1ccc(OC(C)Cc2cc(OC)c(OC)c(OC)c2)c(OC)c1` (centres undefined), the outcome is reported as “inactive”. For `O=C1CC(c2ccc(O)cc2)Oc2cc(O)ccc21` (centres undefined), the outcome was “inactive”. With `CC(=O)O[C@H]1CC[C@H](C)[C@@]2(C)[C@H](OC(C)=O)c3c(C)coc3C(=O)[C@H]12` the outcome was “inactive”. In the case of `C/C=C(/C)C(=O)O[C@H]1CC(C)=C[C@@H](O)[C@]2(C)[C@@H]1[C@](O)(C(C)C)C[C@H]2OC(=O)/C(C)=C\C`, the outcome is reported as “inactive”. For `C=C(C)[C@@H]1CC[C@]2(C(=O)O)CC[C@]3(C(=O)O)[C@H](CCC4[C@@]5(C)CCC(=O)C(C)(C)C5CC[C@]43C)C12` (some centres undefined), the outcome was “inactive”. In the case of `COc1cc2ccc(=O)oc2cc1OC`, the outcome is reported as “inactive”. In the case of `C/C=C(\C)C(=O)O[C@@H]1[C@@H](C(C)C)[C@@H](OC(C)=O)C=C(CO)[C@@H]1O`, the outcome is reported as “inactive”. For `CC(C)(O)C(O)Cc1ccc2c(c1O)COC2` (centres undefined), the outcome was “inactive”. With `C=CC(C)(C)c1cc2cc(CC3OC3(C)C)c(OC)cc2oc1=O` (centres undefined) the outcome was “inactive”. In the case of `C=C(C=O)[C@]1(O)C[C@@]2(C)C(=CC1=O)C=C[C@H](OC(=O)/C=C/C=C/[C@H](C)CC)[C@@H]2C`, the outcome is reported as “inactive”. In the case of `O=c1c(O)c(-c2ccc(O)cc2)oc2cc(O)cc(O)c12`, the outcome is reported as “inactive”. With `COc1ccc2cc3[n+](cc2c1OC)CCc1cc2c(cc1-3)OCO2` the outcome was “inactive”. For `O=C(c1cccc(O)c1)c1c(O)cc(O)cc1O`, the outcome was “inactive”. In the case of `C/C=C/[C@@H]1C=C[C@@H]2C[C@H](C)CC[C@H]2[C@]1(C)C(O)=C1C(=O)[C@@H](CO)N(C)C1=O`, the outcome is reported as “inactive”. In the case of `CC[C@H](C)/C=C(C)/C=C/C1=CC2=CC(=O)[C@]3(C)OC(=O)[C@@H](C(C)=O)[C@@H]3C2=CO1`, the outcome is reported as “inactive”. In the case of `C=C1C(=O)O[C@@H]2C=C(C)[C@@H]3CC[C@@](C)(O)[C@@H]3C[C@H]12`, the outcome is reported as “inactive”. For `CCCCCCCC(O)/C=C\C(O)CCC(O)CCCC(=O)O` (centres undefined), the outcome was “inactive”. In the case of `CC(Cc1ccc(O)c(O)c1)C(C)Cc1ccc(O)c(O)c1` (centres undefined), the outcome is reported as “inactive”. For `Cn1c2c(c(=O)c3cc(O)ccc31)CC(C(C)(C)O)O2` (centres undefined), the outcome was “inactive”.
